Drawing on PubChem BioAssay (EPA / NIEHS), this text covers AC50 and outcome for eight compounds.

Read-out in experiment [1]: Monocyte Chemoattractant Protein-1 (MCP1), CCL2 (gene 6347)
As to the kind of experiment: BSK_SAg_MCP1: BioMAP Diversity Plus: SAg Assay for Monocyte Chemoattractant Protein-1 (MCP1) Biomarker Activity (AID 2283090). The following applies: primary human HUVEC with PBMC; actives raise or lower the signal. The method in brief: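 MCP-1 levels in the endothelial–PBMC SAg co-culture were quantified by ELISA at 24 h post-dosing; both increases and decreases versus DMSO scored. Cytotoxicity monitored by SRB total protein in parallel cultures.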

Read-out in experiment [2]: E-selectin (Homo sapiens) (UniProt P16581)
In words: BSK_SAg_Eselectin: BioMAP Diversity Plus: SAg Assay for Eselectin Biomarker Activity (AID 2283091). Particulars: primary human HUVEC with PBMC; actives raise or lower the signal. The method in brief: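 Primary human endothelial cells and peripheral blood mononuclear cells were co-cultured and exposed to chemical for 24 hours. E-selectin levels were then quantified by ELISA, with bidirectional curve fitting normalised to DMSO controls.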

Read-out in experiment [3]: Monokine induced gamma interferon (MIG), CXCL9 (gene 4283)
In words: BSK_SAg_MIG: BioMAP Diversity Plus: SAg Assay for Monokine induced gamma interferon (MIG) Biomarker Activity (AID 2283092). The following applies: primary human HUVEC with PBMC; actives raise or lower the signal. The method in brief:
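HUVEC plus human PBMC co-culture, chemicals dosed and MIG (CXCL9) quantified by ELISA at 24 h. Bidirectional curve fitting against DMSO as negative control and baseline, so both gain and loss of signal count as activity.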

A short description of experiment [4]: BSK_SAg_PBMCCytotoxicity: PBMC Cytotoxicity Assessment in the BioMAP Diversity Plus: SAg Assay (AID 2283093).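 Further: PBMC viability measured as Alamar Blue reduction fluorescence at 546/580 nm; fitted both ways against DMSO so a hit may be loss or gain of signal.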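 On AC50: PBMC superantigen activated with SEB plus TSST-1 one hour after compound addition.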 Particulars: primary human HUVEC with PBMC. The method in brief: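 Compound added to 75,000 PBMC/well for 1 h; SEB and TSST-1 then added at 20 ng/mL final each; 90 h incubation; Alamar Blue 6 h; read 546/580 nm ex/em. Activity fitted bidirectionally relative to DMSO baseline.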

Read-out in experiment [5]: Interleukin-8 (IL8), CXCL8 (gene 3576)
As to the kind of experiment: BSK_SAg_IL8: BioMAP Diversity Plus: SAg Assay for Interleukin-8 (IL8) Biomarker Activity (AID 2283094). The following applies: primary human HUVEC with PBMC; actives raise or lower the signal. The method in brief: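 Human umbilical vein endothelial cells co-cultured with peripheral blood mononuclear cells; IL-8 measured by ELISA 24 h after chemical dosing. Bidirectional concentration-response fitting used DMSO as negative control and activity baseline.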

Experiment [6] can be described thus: BSK_SAg_Proliferation: Cell Proliferation Assessment in the BioMAP Diversity Plus: SAg Assay (AID 2283095).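 Further: relative cell number as total protein by SRB absorbance in sub-confluent culture.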 The following applies: primary human HUVEC with PBMC. The method in brief: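 Human umbilical vein endothelial cells co-cultured with peripheral blood mononuclear cells; total protein measured by sulforhodamine B staining (0.1% SRB after 10% TCA fixation), absorbance at 560 nm, at 96 h. Bidirectional fit against DMSO baseline.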

Experiment [7] is described as follows: BSK_SAg_SRB: Viability Assessment in the BioMAP Diversity Plus: SAg Assay (AID 2283096).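 Further: cells read one day after compound addition; hits may be either gain or loss of signal compared with DMSO.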 The following applies: primary human HUVEC with PBMC. The method in brief: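 Total protein by sulforhodamine B staining, 24 h after dosing, in HUVEC–PBMC co-culture; DMSO-referenced bidirectional fitting.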
Experiment [8] has as its target human CYP2D6, CYP2D6 (gene 1565) (UniProt P10635). As to the kind of experiment: NVS_ADME_hCYP2D6: NovaScreen (NVS) CYP450-related Enzyme Activity (ADME) Assay for human CYP2D6 (AID 2283107; active means hit-call score of the fitted dose curve at least 0.9, where 1 is the maximum). The method in brief: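 Compounds were first tested in duplicate at 10 uM against recombinant enzyme produced in insect cells, with substrate turnover measured by fluorescence after 1 hour. Decreased signal, referenced to acetonitrile vehicle, was taken as reduced enzyme activity. Active chemicals went on to concentration-response testing.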

Experiment [9] concerns the target human CYP2C9, CYP2C9 (gene 1559) (UniProt P11712). As to the kind of experiment: NVS_ADME_hCYP2C9: NovaScreen (NVS) CYP450-related Enzyme Activity (ADME) Assay for human CYP2C9 (AID 2283108; active means hit-call score of the fitted dose curve at least 0.9, where 1 is the maximum). The method in brief:
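Fluorescence readout of CYP2C9 activity (SF9-expressed human enzyme) at 0.75 h. The primary screen used 10 uM in duplicate, with concentration-response follow-up for actives; acetonitrile was the negative control.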

The target in experiment [10] is Cytochrome P450 2C19 (Homo sapiens) (UniProt P33261). In words: NVS_ADME_hCYP2C19: NovaScreen (NVS) CYP450-related Enzyme Activity (ADME) Assay for human CYP2C19 (AID 2283113; active means hit-call score of the fitted dose curve at least 0.9, where 1 is the maximum;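 further: potency for inhibition seen as loss of fluorescent signal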). The method in brief: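 Chemicals first screened in duplicate at 10 uM against recombinant human enzyme produced in insect cells; confirmed actives then run as concentration series. Fluorogenic substrate turnover read by fluorescence after 1 h, normalised to acetonitrile.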

Experiment [11] concerns the target human CYP2B6, CYP2B6 (gene 1555) (UniProt P20813). In words: NVS_ADME_hCYP2B6: NovaScreen (NVS) CYP450-related Enzyme Activity (ADME) Assay for human CYP2B6 (AID 2283101; active means hit-call score of the fitted dose curve at least 0.9, where 1 is the maximum). The method in brief: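 Recombinant human CYP2B6 with fluorogenic substrate, read by fluorescence intensity 1 h after dosing. Primary screen in duplicate at 10 uM, actives followed in concentration series; signal loss relative to acetonitrile control.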

In experiment [12] the target is human CYP1A2, CYP1A2 (gene 1544) (UniProt P05177). In words: NVS_ADME_hCYP1A2: NovaScreen (NVS) CYP450-related Enzyme Activity (ADME) Assay for human CYP1A2 (AID 2283102; active means hit-call score of the fitted dose curve at least 0.9, where 1 is the maximum;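 further: potency for inhibition since loss of fluorescence marks reduced CYP1A2 activity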). The method in brief:
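Compounds were tested at 10 uM in duplicate against recombinant CYP1A2 produced in insect cells. Enzyme activity was measured by fluorescence 0.5 h after dosing, with loss of signal versus acetonitrile control. Active compounds were re-tested in concentration series.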

Experiment [13] concerns the target Cytochrome P450 3A4 (Homo sapiens) (UniProt P08684). As to the kind of experiment: NVS_ADME_hCYP3A4: NovaScreen (NVS) CYP450-related Enzyme Activity (ADME) Assay for human CYP3A4 (AID 2283110; active means hit-call score of the fitted dose curve at least 0.9, where 1 is the maximum). The method in brief: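 Compounds were first screened in duplicate at 10 uM against recombinant CYP3A4 produced in insect cells, then actives were run in concentration series. Enzyme activity was measured by fluorescence after 0.33 hour, with acetonitrile as baseline.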

Experiment [14] has as its target human CYP4F12, CYP4F12 (gene 66002) (UniProt Q9HCS2). As to the kind of experiment: NVS_ADME_hCYP4F12: NovaScreen (NVS) CYP450-related Enzyme Activity (ADME) Assay for human CYP4F12 (AID 2283111; active means hit-call score of the fitted dose curve at least 0.9, where 1 is the maximum). The method in brief:
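Cell-free fluorescence assay of recombinant human CYP4F12 activity on a specific substrate, read 0.5 h after dosing. Primary screen in duplicate at 10 uM, then concentration series for actives; loss of signal fitted against acetonitrile negative control.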

For experiment [15], the target named is human CYP1A1, CYP1A1 (gene 1543) (UniProt P04798). As to the kind of experiment: NVS_ADME_hCYP1A1: NovaScreen (NVS) CYP450-related Enzyme Activity (ADME) Assay for human CYP1A1 (AID 2283100; active means hit-call score of the fitted dose curve at least 0.9, where 1 is the maximum). The method in brief: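 Compounds first went through duplicate single-concentration testing at 10 uM against purified CYP1A1. Those passing a threshold such as 30% inhibition entered singleton dose-response, highest concentration 20 uM. Signal was fluorescence measured after 1 hour.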

The target in experiment [16] is human CYP2J2, CYP2J2 (gene 1573) (UniProt P51589). In words: NVS_ADME_hCYP2J2: NovaScreen (NVS) CYP450-related Enzyme Activity (ADME) Assay for human CYP2J2 (AID 2283106; active means hit-call score of the fitted dose curve at least 0.9, where 1 is the maximum). The method in brief:
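Cell-free assay of recombinant CYP2J2 with a fluorogenic substrate, read 1 h after dosing; loss of signal versus acetonitrile. Primary screen at 10 uM in duplicate, then concentration-response up to 20 uM for chemicals passing threshold (e.g., 30% inhibition).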

The target in experiment [17] is rat CYP1A2, Cyp1a2 (gene 24297) (UniProt P04799). As to the kind of experiment: NVS_ADME_rCYP1A2: NovaScreen (NVS) CYP450-related Enzyme Activity (ADME) Assay for rat CYP1A2 (AID 2283115; active means hit-call score of the fitted dose curve at least 0.9, where 1 is the maximum). The method in brief: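 Cell-free recombinant rat enzyme with fluorogenic substrate, read by fluorescence intensity 1 hour after dosing. Loss of signal versus acetonitrile negative control; primary screen at 10 uM in duplicate, actives followed in concentration series.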

Results filed as inconclusive are left out. Calls of active or inactive are those of the source. How the source made its calls, unless noted: active means hit-call score of the fitted dose curve at least 0.9, where 1 is the maximum; inactive means score below 0.9.

human CYP1A2, CYP1A2 (gene 1544), sequence (P05177 whole entry, looked up): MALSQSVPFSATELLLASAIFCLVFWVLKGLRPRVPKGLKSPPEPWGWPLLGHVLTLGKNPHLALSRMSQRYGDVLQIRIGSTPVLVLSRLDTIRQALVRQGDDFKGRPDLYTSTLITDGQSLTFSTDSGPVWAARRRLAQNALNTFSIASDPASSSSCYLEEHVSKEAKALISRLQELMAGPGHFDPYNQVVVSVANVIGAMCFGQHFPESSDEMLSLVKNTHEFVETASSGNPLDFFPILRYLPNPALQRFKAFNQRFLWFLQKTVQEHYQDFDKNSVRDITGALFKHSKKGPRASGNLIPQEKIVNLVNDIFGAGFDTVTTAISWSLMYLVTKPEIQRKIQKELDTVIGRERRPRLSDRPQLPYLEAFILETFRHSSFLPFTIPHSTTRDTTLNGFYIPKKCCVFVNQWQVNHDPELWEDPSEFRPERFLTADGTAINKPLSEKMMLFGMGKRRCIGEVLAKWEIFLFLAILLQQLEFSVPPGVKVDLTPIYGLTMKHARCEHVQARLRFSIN
E-selectin (Homo sapiens), sequence (P16581 whole entry, looked up): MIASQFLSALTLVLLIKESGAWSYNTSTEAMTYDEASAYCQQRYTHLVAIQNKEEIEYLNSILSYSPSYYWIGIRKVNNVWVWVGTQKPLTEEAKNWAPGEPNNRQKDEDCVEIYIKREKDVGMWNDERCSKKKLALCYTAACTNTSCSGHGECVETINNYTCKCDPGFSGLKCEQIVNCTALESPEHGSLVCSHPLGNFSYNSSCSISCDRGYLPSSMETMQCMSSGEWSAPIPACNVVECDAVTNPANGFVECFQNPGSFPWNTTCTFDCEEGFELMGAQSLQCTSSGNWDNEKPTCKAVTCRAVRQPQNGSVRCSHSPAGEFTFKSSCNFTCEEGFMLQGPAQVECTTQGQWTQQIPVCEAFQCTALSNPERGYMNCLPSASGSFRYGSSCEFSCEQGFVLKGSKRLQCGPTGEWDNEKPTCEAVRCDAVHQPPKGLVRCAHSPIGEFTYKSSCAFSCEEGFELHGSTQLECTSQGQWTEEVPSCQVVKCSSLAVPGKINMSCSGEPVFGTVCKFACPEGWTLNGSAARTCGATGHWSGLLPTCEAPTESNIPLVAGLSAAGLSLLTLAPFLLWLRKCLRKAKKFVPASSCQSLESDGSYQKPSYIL
human CYP2C9, CYP2C9 (gene 1559), sequence (P11712 whole entry, looked up): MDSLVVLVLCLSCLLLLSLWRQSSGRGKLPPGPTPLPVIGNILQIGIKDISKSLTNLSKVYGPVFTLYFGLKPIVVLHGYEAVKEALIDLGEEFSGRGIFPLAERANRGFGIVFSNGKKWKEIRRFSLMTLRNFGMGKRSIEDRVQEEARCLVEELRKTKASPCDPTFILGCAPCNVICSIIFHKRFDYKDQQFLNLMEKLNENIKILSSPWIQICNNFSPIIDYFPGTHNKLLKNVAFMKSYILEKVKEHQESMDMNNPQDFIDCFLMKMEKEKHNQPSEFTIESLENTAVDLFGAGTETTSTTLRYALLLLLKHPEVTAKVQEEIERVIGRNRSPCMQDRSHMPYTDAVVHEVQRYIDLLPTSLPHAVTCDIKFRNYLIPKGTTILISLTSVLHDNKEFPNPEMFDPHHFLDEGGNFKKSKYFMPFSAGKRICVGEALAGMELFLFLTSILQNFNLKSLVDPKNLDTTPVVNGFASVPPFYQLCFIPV
Cytochrome P450 3A4 (Homo sapiens), sequence (P08684 whole entry, looked up): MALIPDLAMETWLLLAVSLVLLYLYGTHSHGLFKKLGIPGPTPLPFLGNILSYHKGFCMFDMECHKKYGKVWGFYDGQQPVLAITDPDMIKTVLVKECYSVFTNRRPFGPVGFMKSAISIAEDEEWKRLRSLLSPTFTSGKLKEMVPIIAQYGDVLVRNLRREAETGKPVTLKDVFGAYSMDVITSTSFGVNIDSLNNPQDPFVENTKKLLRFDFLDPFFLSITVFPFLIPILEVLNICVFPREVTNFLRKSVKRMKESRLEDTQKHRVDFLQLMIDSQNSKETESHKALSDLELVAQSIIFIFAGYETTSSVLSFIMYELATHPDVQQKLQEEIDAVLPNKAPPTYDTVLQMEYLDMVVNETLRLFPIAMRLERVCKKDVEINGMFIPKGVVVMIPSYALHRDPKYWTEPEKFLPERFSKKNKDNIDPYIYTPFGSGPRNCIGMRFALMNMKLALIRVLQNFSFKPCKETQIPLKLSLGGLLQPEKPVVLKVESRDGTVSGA
human CYP2B6, CYP2B6 (gene 1555), sequence (P20813 whole entry, looked up): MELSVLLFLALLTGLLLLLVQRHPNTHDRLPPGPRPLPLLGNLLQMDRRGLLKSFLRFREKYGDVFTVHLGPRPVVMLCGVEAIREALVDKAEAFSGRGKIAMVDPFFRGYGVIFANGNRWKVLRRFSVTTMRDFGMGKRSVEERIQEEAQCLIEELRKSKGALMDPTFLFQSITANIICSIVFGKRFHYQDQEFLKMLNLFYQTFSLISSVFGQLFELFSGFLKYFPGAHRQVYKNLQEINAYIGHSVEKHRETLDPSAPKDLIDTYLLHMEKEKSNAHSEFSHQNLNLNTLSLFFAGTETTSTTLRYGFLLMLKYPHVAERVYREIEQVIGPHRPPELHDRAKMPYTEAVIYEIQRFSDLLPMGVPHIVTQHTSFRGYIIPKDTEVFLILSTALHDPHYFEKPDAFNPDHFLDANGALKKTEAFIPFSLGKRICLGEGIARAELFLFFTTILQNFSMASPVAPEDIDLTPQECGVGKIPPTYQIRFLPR
human CYP2J2, CYP2J2 (gene 1573), sequence (P51589 whole entry, looked up): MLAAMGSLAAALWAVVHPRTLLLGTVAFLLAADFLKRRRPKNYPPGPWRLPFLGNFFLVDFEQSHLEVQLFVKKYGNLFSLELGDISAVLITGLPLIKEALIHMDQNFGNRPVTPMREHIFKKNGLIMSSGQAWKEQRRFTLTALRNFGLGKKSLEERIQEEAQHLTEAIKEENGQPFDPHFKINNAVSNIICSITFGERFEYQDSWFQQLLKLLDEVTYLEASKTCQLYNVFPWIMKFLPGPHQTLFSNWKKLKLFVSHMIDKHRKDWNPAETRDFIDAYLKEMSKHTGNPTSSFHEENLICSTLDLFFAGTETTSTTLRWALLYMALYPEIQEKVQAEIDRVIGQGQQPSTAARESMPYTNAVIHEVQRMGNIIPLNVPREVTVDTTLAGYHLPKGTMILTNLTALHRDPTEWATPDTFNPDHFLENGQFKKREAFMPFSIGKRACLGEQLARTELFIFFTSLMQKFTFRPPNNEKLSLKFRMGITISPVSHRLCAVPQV
human CYP1A1, CYP1A1 (gene 1543), sequence (P04798 whole entry, looked up): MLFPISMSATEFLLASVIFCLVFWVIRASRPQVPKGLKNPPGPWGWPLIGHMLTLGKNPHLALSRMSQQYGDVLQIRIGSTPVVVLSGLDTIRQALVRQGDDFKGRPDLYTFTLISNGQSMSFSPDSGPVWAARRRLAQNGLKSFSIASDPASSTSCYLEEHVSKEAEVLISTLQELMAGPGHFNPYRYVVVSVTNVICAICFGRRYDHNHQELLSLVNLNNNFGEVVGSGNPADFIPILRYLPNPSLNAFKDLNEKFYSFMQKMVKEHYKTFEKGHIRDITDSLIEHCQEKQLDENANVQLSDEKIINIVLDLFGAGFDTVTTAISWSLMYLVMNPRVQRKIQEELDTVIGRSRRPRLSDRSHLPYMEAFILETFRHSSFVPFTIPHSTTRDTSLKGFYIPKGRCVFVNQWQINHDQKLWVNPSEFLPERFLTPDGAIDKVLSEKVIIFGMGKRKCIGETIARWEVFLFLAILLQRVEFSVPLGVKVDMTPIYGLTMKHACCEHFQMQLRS
rat CYP1A2, Cyp1a2 (gene 24297), sequence (P04799 whole entry, looked up): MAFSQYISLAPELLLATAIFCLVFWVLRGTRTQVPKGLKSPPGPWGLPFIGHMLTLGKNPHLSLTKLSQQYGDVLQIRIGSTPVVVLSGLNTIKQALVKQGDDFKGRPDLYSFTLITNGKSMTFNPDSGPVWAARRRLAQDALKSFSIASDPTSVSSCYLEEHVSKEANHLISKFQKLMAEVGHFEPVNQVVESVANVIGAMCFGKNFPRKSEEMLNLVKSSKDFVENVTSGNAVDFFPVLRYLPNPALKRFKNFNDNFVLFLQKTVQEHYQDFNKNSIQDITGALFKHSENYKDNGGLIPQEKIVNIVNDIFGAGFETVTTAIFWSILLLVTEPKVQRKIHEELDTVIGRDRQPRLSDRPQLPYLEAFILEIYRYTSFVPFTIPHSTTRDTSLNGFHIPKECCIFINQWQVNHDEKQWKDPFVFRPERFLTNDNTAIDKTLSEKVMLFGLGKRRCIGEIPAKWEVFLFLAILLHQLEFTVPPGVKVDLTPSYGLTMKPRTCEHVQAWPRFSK
human CYP4F12, CYP4F12 (gene 66002), sequence (Q9HCS2 whole entry, looked up): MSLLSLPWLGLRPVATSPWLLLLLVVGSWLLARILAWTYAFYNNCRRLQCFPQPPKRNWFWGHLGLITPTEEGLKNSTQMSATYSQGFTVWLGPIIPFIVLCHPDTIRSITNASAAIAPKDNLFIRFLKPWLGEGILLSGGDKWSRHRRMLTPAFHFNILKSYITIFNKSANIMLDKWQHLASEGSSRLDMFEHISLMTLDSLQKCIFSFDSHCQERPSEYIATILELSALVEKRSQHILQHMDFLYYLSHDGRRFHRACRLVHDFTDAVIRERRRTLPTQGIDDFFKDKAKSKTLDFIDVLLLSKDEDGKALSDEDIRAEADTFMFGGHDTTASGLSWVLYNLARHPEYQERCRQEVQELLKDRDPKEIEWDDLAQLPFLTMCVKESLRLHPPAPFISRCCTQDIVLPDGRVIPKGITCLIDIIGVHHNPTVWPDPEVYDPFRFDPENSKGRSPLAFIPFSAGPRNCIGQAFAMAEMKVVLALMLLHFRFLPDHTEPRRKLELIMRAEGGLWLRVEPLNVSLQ

By AC50 is commonly meant the concentration giving half of the maximal activity seen. In the case of `CC(C)Nc1ccc(Nc2ccccc2)cc1`, the AC50 was 6.2 µM (active) in [1]; 5.98 µM (active) in [2]; 9.5 µM (active) in experiment [3]; 0.016 µM (active) in [4]; 5.34 µM (active) in [5]; 0.0375 µM (active) in experiment [6]. Besides, the results for the AC50 in [7], in [9] and in experiment [10] were 14.1 µM (active), 2.66 µM (active) and 3.42 µM (active), respectively. The result in experiment [8] was inactive.

In the case of `CC(C)(C)c1ccc(O)cc1`, the result in experiment [1], in [2], in experiment [3], in experiment [5], in experiment [6] and in [7] was inactive.

With `C=CC(=O)OCC(CC)(COC(=O)C=C)COC(=O)C=C`, the AC50 was 2.6 µM (active) in experiment [1]; 1.36 µM (active) in experiment [2]; 3.36 µM (active) in experiment [3]; 2.93 µM (active) in experiment [4]; 1.7 µM (active) in [5]; 0.587 µM (active) in experiment [6]. For the same compound, the AC50 in experiment [7] was 3.38 µM (active); in [10], 2.4 µM (active).

Turning to `CCOP(=S)(Oc1ccc([N+](=O)[O-])cc1)c1ccccc1` (stereo unspecified), the outcome in [1], in [2], in experiment [3], in experiment [4], in experiment [5] and in experiment [7] was inactive. Besides, the AC50 in experiment [6] was 22.6 µM (active); in [11], 4.41 µM (active); in [12], 5.08 µM (active); in experiment [9], 5.15 µM (active); in experiment [13] it was 3.84 µM (active); in experiment [10] it was 0.198 µM (active).

Turning to `O=P(Oc1ccccc1)(Oc1ccccc1)Oc1ccccc1`, the AC50 in experiment [1] was 29 µM (active); in experiment [2], 33.7 µM (active); in experiment [3], 31.3 µM (active); in [5] it was 30.2 µM (active); in [6] it was 32.2 µM (active); in [7], 29.3 µM (active). For the same compound, the AC50 was 5.67 µM (active) in experiment [12] and 0.872 µM (active) in [10]. Besides, the result in experiment [4] was inactive.

As for `CCC1(c2ccccc2)C(=O)N=C(O)NC1=O` (stereo unspecified), the result in experiment [1], in experiment [2], in experiment [3], in experiment [4], in experiment [5] and in experiment [6] was inactive. The outcome in experiment [7] and in [14] was inactive.

Turning to `CC1(C)CN=C(NN=C(/C=C/c2ccc(C(F)(F)F)cc2)/C=C/c2ccc(C(F)(F)F)cc2)NC1`, the compound was classed as inactive in experiment [15] and in experiment [13]. The results for the AC50 in experiment [12] and in [16] were 12.9 µM (active) and 5.19 µM (active), respectively.

With `O=P(OCC(Br)CBr)(OCC(Br)CBr)OCC(Br)CBr` (stereo unspecified), the outcome in experiment [1], in [2], in experiment [3], in experiment [4], in [5] and in experiment [6] was inactive. For the same compound, the result in experiment [7] and in [17] was inactive. In experiment [10], the AC50 was 4.35 µM (active).
